# Measured values taken from PubChem BioAssay (NCI).
# Where “and” joins values, the source holds several entries; their conditions need not be identical. Equal values may be shown once. Compounds without any hit were thinned out: in the full panel of roughly 83,000, 20% have a hit.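 Single-dose data. Exposure time 48 hours. Values below 10 considered active.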 A number with no mark means an inactive call. Calls of active or inactive are those of the source.
# What was measured:
# Test in all cases: NCI-60 one-dose screen, 48 h (100 = growth as untreated, 0 = no growth, -100 = all killed)
# Conditions in all cases: 10 µM unless noted
# NCI-H23 lung = tested on: NCI-H23 lung
# NCI-H226 lung = tested on: NCI-H226 lung
# NCI-H322M lung = tested on: NCI-H322M lung
# HOP-62 NSCLC = tested on: HOP-62 NSCLC
# NCI-H460 lung = tested on: NCI-H460 lung
# HOP-92 NSCLC = tested on: HOP-92 NSCLC
# NCI-H522 lung = tested on: NCI-H522 lung
# A549/ATCC NSCLC = tested on: A549/ATCC NSCLC
# 786-0 renal = tested on: 786-0 renal
# COLO 205 colon = tested on: COLO 205 colon
# DU-145 prostate = tested on: DU-145 prostate
# K-562 leukemia = tested on: K-562 leukemia
# MALME-3M melanoma = tested on: MALME-3M melanoma
# MDA-MB-231 breast = tested on: MDA-MB-231 breast
# RXF 393 renal = tested on: RXF 393 renal
# SF-268 CNS = tested on: SF-268 CNS
# SF-295 CNS = tested on: SF-295 CNS
# SF-539 CNS = tested on: SF-539 CNS
# UACC-257 melanoma = tested on: UACC-257 melanoma
# M14 melanoma = tested on: M14 melanoma
SMILES,growth (NCI-H23 lung),growth (NCI-H226 lung),growth (NCI-H322M lung),growth (HOP-62 NSCLC),growth (NCI-H460 lung),growth (HOP-92 NSCLC),growth (NCI-H522 lung),growth (A549/ATCC NSCLC),growth (786-0 renal),growth (COLO 205 colon),growth (DU-145 prostate),growth (K-562 leukemia),growth (MALME-3M melanoma),growth (MDA-MB-231 breast),growth (RXF 393 renal),growth (SF-268 CNS),growth (SF-295 CNS),growth (SF-539 CNS),growth (UACC-257 melanoma),growth (M14 melanoma)
COc1ccc2oc3cc(NCCN(C)C)ccc3c(=O)c2c1,112% and 83%,109% and 102%,76.5%,88.2% and 54.1%,97.7% and 61.7%,88.2% and 82.1%,65.7%,95.2% and 73.8%,103% and 76.9%,84.3% and 47.7%,108% and 76.6%,66.7% and 43.2%,94.8% and 81.7%,83.5% and 73.6%,107% and 92.5%,104% and 82.7%,54.7% and 72.1%,80.7% and 84.2%,86.9%,–
Clc1ccc2c(c1)N(C1CCCN(Cc3ccccc3)C1)c1ccccc1S2 (stereo not given),61.9%,82.1%,31.1%,82.1%,25.4%,51.7%,14.9%,35%,61.8%,3.47% (active),74.1%,18.5%,78.4%,51.8%,-15.7% (active),39.2%,77.6%,40.8%,55.1%,-26.9% (active)
CC(O)CCNC(c1ccccc1)C(O)c1ccccc1 (stereo not given),105%,111%,112%,104%,106%,86%,89.8%,117%,97.9%,117%,131%,101%,123%,104%,115%,111%,102%,115%,108%,–
COc1cc(C2c3cc4c(cc3C(OC(=O)C[n+]3ccccc3)C3COC(=O)C23)OCO4)cc(OC)c1OC (stereo not given),20.8%,22.5%,33%,19.3%,4.91% (active),71.5%,-23.4% (active),7.1% (active),25.8%,-56.3% (active),-40.1% (active),6.79% (active),59%,-2.88% (active),41.1%,8.83% (active),1.14% (active),-9.3% (active),55.1%,–
OC(CC(c1ccccc1)c1cccc2ccccc12)(c1ccccc1)c1ccccc1 (stereo not given),76.2% and 71.1%,77.9% and 79.1%,97.5% and 105%,94.6% and 97%,89.2% and 91.4%,49.5% and 58.4%,47.9% and 62.7%,73.7% and 79.1%,85.7% and 79.7%,90.3% and 92.4%,108% and 103%,92.9% and 67.2%,101% and 104%,69.4% and 71.2%,92.7% and 86.7%,84.9% and 89.4%,80% and 81.3%,94.4% and 93.3%,62.8% and 85.3%,–
O=c1[nH]c(=S)[nH]n1C(=S)n1[nH]c(=S)[nH]c1=O,110%,85%,96.8%,97.2%,103%,82.2%,84.6%,93.6%,106%,111%,110%,98.8%,102%,111%,95.6%,103%,97.8%,110%,108%,–
Clc1ccc2sc(-c3ccccc3)nc2c1,101%,82.2%,102%,74.5%,80%,105%,82.5%,71.4%,108%,115%,113%,92.9%,104%,80.3%,103%,96%,100%,95.5%,65.6%,102%
Nc1c(Cl)cc2c(c1Br)C(=O)c1ccccc1C2=O,88.2%,99.5%,96%,101%,110%,125%,91.7%,98.1%,105%,104%,121%,83.5%,132%,83.3%,110%,108%,104%,84.6%,108%,–
Cc1cc2ccccc2c2cc3ccccc3cc12,94.9%,68.4%,85.9%,85.6%,89.2%,99%,81%,92.7%,110%,79.4%,107%,95.4%,86.9%,79.9%,97.7%,100%,96.9%,92.6%,99.6%,–
COc1ccc(COC=O)cc1,97.3%,100%,99.1%,98.4%,104%,109%,95.5%,106%,103%,108%,98.7%,96.5%,102%,112%,110%,95.9%,101%,105%,98.5%,–
N=C(N)N1CCc2ccccc2C1,87.2% and 106%,97.6% and 108%,98.6% and 116%,93.1% and 96.8%,103% and 95.5%,156%,83.9% and 118%,81.9% and 96.9%,87.5% and 112%,100% and 106%,105% and 97.3%,71.4% and 108%,82% and 110%,99% and 103%,97.2% and 121%,98.9% and 97.3%,88% and 106%,104% and 96.8%,86.5% and 95.4%,93.2% and 108%
CCc1ccc(OC(=O)CCl)cc1,96.7%,97%,102%,110%,106%,101%,102%,105%,104%,111%,102%,102%,96.9%,99.4%,113%,95.3%,97.8%,99%,103%,–
CC(=O)Nc1ccc2oc(=O)ccc2c1,101%,96.5%,101%,96.7%,109%,95%,93.3%,102%,81.6%,107%,100%,64.9%,110%,94.6%,103%,114%,108%,99.1%,104%,–
